The panel holds about 83,000 compounds, 20% with a hit somewhere; the sample as a whole holds those more often.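 Treatment: one concentration, 48 hours, 96-well format. Scoring: percent growth, with anything below 10 considered active.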 Unmarked numbers belong to inactive results. Active and inactive are the calls of the source.

Among the test systems are T-47D breast; BT-549 breast; MDA-MB-435 melanoma; SW-620 colon; MCF7 breast; HCT-116 colon; HCC-2998 colon; KM12 colon.
Experiment in all cases: NCI-60 one-dose screen, 48 h (100 = growth as untreated, 0 = no growth, -100 = all killed)
What all share (conditions): 10 µM unless noted

In the case of `COc1ccc(-c2ccc(-c3ccc(C(=N)N)s3)s2)cc1Cl`, the growth was 6.3% (active) with T-47D breast; 94.9% in the test on BT-549 breast; -81.4% (active) in the test with MDA-MB-435 melanoma; -78.7% (active) in the test with SW-620 colon; -66.2% (active) in the test with MCF7 breast; -95.8% (active) with HCT-116 colon. Further, the growth was 9.04% (active) in the test with HCC-2998 colon and -86.1% (active) in the test with KM12 colon.

With `COc1cc(NC(N)=NCCC(C)(C)Oc2ccc(C(F)(F)F)cc2)ncc1C#N`, the growth in the test with T-47D breast is -44.6% (active); in the test with BT-549 breast it was 40.4%; with MDA-MB-435 melanoma, -91.2% (active); with SW-620 colon, -79% (active); with MCF7 breast, -71.1% (active); in the test with HCT-116 colon, -88.4% (active). Further, the values for the growth in the test on HCC-2998 colon and in the test on KM12 colon were -86.6% (active) and -51.7% (active), respectively.

For the compound `COC(=O)C(Sc1ccc(Cl)cc1)C1SC(=S)N(Cc2ccccc2)C1=O` (configuration not stated), the growth in the test on T-47D breast is 81.7%; with BT-549 breast, 84.1%; in the test with MDA-MB-435 melanoma, 90.4%; with SW-620 colon, 98.3%; in the test with MCF7 breast, 77.2%; in the test on HCT-116 colon it was 89.7%. In addition, the values for the growth in the test with HCC-2998 colon and with KM12 colon were 103% and 99.6%, respectively.

On to `COc1ccc(C(=O)N2NC(=O)/C(=C/c3ccc(F)cc3)N=C2c2ccccc2)cc1`, for which the growth in the test with T-47D breast is 95.6%; in the test on BT-549 breast, 83%; in the test on MDA-MB-435 melanoma it was 87.6%; in the test with SW-620 colon, 69.3%; in the test with MCF7 breast, 96.6%; with HCT-116 colon, 81.2%. Moreover, the growth with HCC-2998 colon was 97.4%; in the test on KM12 colon, 85.5%.

For the compound `Cc1nn(-c2ccc([N+](=O)[O-])cc2)c2ncnc(NCCc3ccccc3)c12`, the growth with T-47D breast is 93%; in the test with BT-549 breast, 114%; in the test with MDA-MB-435 melanoma it was 94.9%; with SW-620 colon, 99.4%; with MCF7 breast, 93.1%; in the test with HCT-116 colon, 92.5%. Further, the growth was 101% in the test on HCC-2998 colon and 96.1% with KM12 colon.

For `COc1ccc2c(c1)[nH]c(=O)c1c3cccc(F)c3cn21`, the growth was 63.9% in the test with T-47D breast; 42.8% with BT-549 breast; -51.9% (active) in the test on MDA-MB-435 melanoma; 27.2% in the test with SW-620 colon; 22.3% with MCF7 breast; 24.6% in the test with HCT-116 colon. The growth in the test on HCC-2998 colon is 31.9%; with KM12 colon, 8.44% (active).

`COc1cc(-c2ncn(/C=C\C(=O)OC(C)C)n2)cc(C(F)(F)F)c1`: the growth is 16.3% with T-47D breast; -62.6% (active) in the test on BT-549 breast; -34.7% (active) in the test on MDA-MB-435 melanoma; 0.254% (active) in the test with SW-620 colon; -24.5% (active) with MCF7 breast; 2.85% (active) in the test on HCT-116 colon. Further, the growth in the test with HCC-2998 colon is -39.8% (active); in the test with KM12 colon it was 0.0792% (active).

Regarding `COc1cc(-c2nn(-c3cccc(NC(=O)c4ccc(N5CCOCC5)c(C(F)(F)F)c4)c3)cc2-c2ccncc2)ccc1Cl`, the growth with T-47D breast is 27.5%; in the test on BT-549 breast it was 14.3%; in the test with MDA-MB-435 melanoma, -35.1% (active); in the test on SW-620 colon, 25.2%; in the test with MCF7 breast it was 8.85% (active); in the test with HCT-116 colon, 8.35% (active). Moreover, the growth was 8.82% (active) in the test on HCC-2998 colon and 5.64% (active) in the test with KM12 colon.

As to `CCOC(=O)C1=C(C)NC(C)=C(C(=O)OCC)C1(C)C`, the growth with T-47D breast was 95%; in the test with BT-549 breast, 93.6%; in the test on MDA-MB-435 melanoma, 116%; in the test with SW-620 colon, 117%; in the test with MCF7 breast, 98.9%; in the test with HCT-116 colon, 100%. Also, the growth was 108% in the test with HCC-2998 colon and 118% in the test with KM12 colon.

For `Cc1nc2ncccc2nc1Nc1ccc(S(=O)(=O)Nc2ccccn2)cc1`, the growth with T-47D breast is 91.2%; in the test with BT-549 breast, 83.3%; in the test on MDA-MB-435 melanoma, 109%; with SW-620 colon, 102%; in the test with MCF7 breast it was 92.7%; in the test on HCT-116 colon, 92%. Moreover, the growth in the test on HCC-2998 colon was 99.5%; in the test with KM12 colon, 97.8%.

As for `COc1cc(-c2nn(-c3cccc(NC(=O)Nc4ccc(Cl)c(Cl)c4)c3)cc2-c2ccncc2)ccc1Cl`, the growth in the test on T-47D breast is 2.98% (active); in the test with BT-549 breast it was 6.23% (active); with MDA-MB-435 melanoma, -45.8% (active); in the test on SW-620 colon it was 13.4%; with MCF7 breast, 1.73% (active); with HCT-116 colon, 8.67% (active). The values for the growth with HCC-2998 colon and in the test with KM12 colon were 2.84% (active) and 1.3% (active), respectively.

In the case of `Cc1nc2c3c(ncn2n1)Oc1c(c(=O)[nH]c2ccccc12)C3c1ccc(Cl)cc1` (configuration not stated), the growth with T-47D breast is 86%; in the test on BT-549 breast, -52.7% (active); in the test with MDA-MB-435 melanoma it was 102%; in the test on SW-620 colon, 95.4%; in the test with MCF7 breast, 91.6%; with HCT-116 colon it was 88.8%. The growth is 102% in the test on HCC-2998 colon and 99.2% in the test on KM12 colon.

On to `Nc1cccc(-c2nc3sccn3c2-c2ccnc(NCCCNS(=O)(=O)c3cccc4ccccc34)n2)c1`, for which the growth with T-47D breast is -2.4% (active); in the test on BT-549 breast, 7.66% (active); with MDA-MB-435 melanoma, 23.2%; in the test with SW-620 colon, 68.2%; in the test with MCF7 breast, 25.2%; in the test on HCT-116 colon it was 36.1%. The growth with HCC-2998 colon was 60.7%; in the test on KM12 colon it was 23.6%.

Regarding `Cc1cccc(/C=N/Nc2cc(C)c3cccc(C)c3n2)n1`, the growth with T-47D breast is 83%; in the test on BT-549 breast it was 91.4%; in the test on MDA-MB-435 melanoma it was 96.3%; in the test on SW-620 colon, 94.7%; with MCF7 breast, 48.4%; in the test with HCT-116 colon, 65.1%. The growth was 108% in the test on HCC-2998 colon and 97.5% with KM12 colon.

The values are drawn from PubChem BioAssay (NCI).
